Among the data in PubChem BioAssay (NCI) are growth inhibition values, retold here.

About 79,000 compounds went through this panel and 15% of them were active in at least one assay; those are over-represented in the sample as a whole. Values without a mark were called inactive. The source made the active and inactive calls. Cut-off read from the data, not from the text of the source: active = growth inhibition above about 70%; inactive = the rest.

Test [1] is described as follows: NCI Yeast Anticancer Drug Screen. Data for the rad50 strain (AID 155).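 Note: 0% = growth of vehicle-only cultures of the same strain.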 Particulars: S. cerevisiae rad50 strain growth inhibition, stronger effect = higher value. The method in brief:
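Growth of the mutant yeast was measured after compound exposure and referenced to vehicle-treated cultures.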

Test [2] in a line: NCI Yeast Anticancer Drug Screen. Data for the mec2-1 strain (AID 157). Particulars: S. cerevisiae mec2-1 strain, stronger effect = higher value. The method in brief:
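Growth inhibition is read against vehicle-treated controls after compound exposure of the mec2-1 yeast strain, which is defective in DNA damage repair or cell cycle control.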

Test [3] is described as follows: NCI Yeast Anticancer Drug Screen. Data for the sgs1 mgt1 strain (AID 161).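 Note: 0% = growth of cultures given vehicle only.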 The conditions noted are these: S. cerevisiae sgs1 mgt1 strain, stronger effect = higher value. The method in brief: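 Compounds are added to genetically altered yeast, and growth is compared with cultures given vehicle alone to give percent inhibition.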
Test [4] in a line: NCI Yeast Anticancer Drug Screen. Data for the cln2 rad14 strain (AID 165).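 Note: 0% = growth equal to vehicle treated cultures.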 The conditions noted are these: S. cerevisiae cln2 rad14 strain, stronger effect = higher value. The method in brief: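 Growth inhibition, relative to vehicle-treated controls, is the read-out. The test organism is a yeast strain with defined genetic alterations, cln2 rad14.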
Test [5] in a line: NCI Yeast Anticancer Drug Screen. Data for the bub3 strain (AID 167). The conditions noted are these: S. cerevisiae bub3 mutant strain, stronger effect = higher value. The method in brief:
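Whole-cell yeast assay. The mutant strain was incubated with compounds, and growth inhibition was determined by comparison with vehicle-treated cells.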

Test [6] is described as follows: NCI Yeast Anticancer Drug Screen. Data for the mlh1 rad18 strain (AID 175). Particulars: S. cerevisiae mlh1 rad18 strain growth inhibition, stronger effect = higher value. The method in brief: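 Cells of a genetically altered yeast strain, deficient in DNA damage repair, were treated with compound. Their growth was then compared with that of vehicle-treated cultures to give inhibition.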

[7] abbreviates: at 5.0 µM (retest, dose inferred, filed as 0.5).
Setting [8] is: at 50.0 µM (retest, dose inferred, filed as 5.0).

As for `CCCCCCCCN(CCCCCCCC)Cc1ccc(Br)cc1`, the growth inhibition in test [1] (setting [7]) was 98% (active); in test [1] (setting [8]), 99% (active); in test [1] (at 50.0 µM), 99.2% (active); in test [2] (setting [7]), 96% (active); in test [2] (setting [8]), 100% (active); in test [2] (at 50.0 µM) it was 99.5% (active). Further, the growth inhibition is 99% (active) in test [3] (setting [7]); 99% (active) in test [3] (setting [8]); 99.5% (active) in test [3] (at 50.0 µM); 97% (active) in test [4] (setting [7]); 99% (active) in test [4] (setting [8]); 99% (active) in test [4] (at 50.0 µM). Moreover, the growth inhibition was 96% (active) in test [5] (setting [7]); 99% (active) in test [5] (setting [8]); 99.2% (active) in test [5] (at 50.0 µM); 97% (active) in test [6] (setting [7]); 99% (active) in test [6] (setting [8]); 99.5% (active) in test [6] (at 50.0 µM).
For the molecule `O=[N+]([O-])c1c(O)cccc1O`, the growth inhibition was 45% in test [1] (setting [7]); 98% (active) in test [1] (setting [8]); 99% (active) in test [1] (at 50.0 µM); 17% in test [2] (setting [7]); 99% (active) in test [2] (setting [8]); 99.2% (active) in test [2] (at 50.0 µM). Besides, the growth inhibition in test [3] (setting [7]) is 29%; in test [3] (setting [8]), 99% (active); in test [3] (at 50.0 µM), 99.2% (active); in test [4] (setting [7]) it was 24%; in test [4] (setting [8]), 99% (active); in test [4] (at 50.0 µM), 98% (active). For the same molecule, the growth inhibition is 14% in test [5] (setting [7]); 99% (active) in test [5] (setting [8]); 98.9% (active) in test [5] (at 50.0 µM); 36% in test [6] (setting [7]); 99% (active) in test [6] (setting [8]); 98.5% (active) in test [6] (at 50.0 µM).
As for `O=C(NCCCCCCNC(=O)n1cc(F)c(=O)[nH]c1=O)NC1C(O)OC(CO)C(O)C1O` (stereo not given), the growth inhibition in test [1] (setting [7]) was 63%; in test [1] (setting [8]) it was 89% (active); in test [1] (at 50.0 µM), 93.9% (active); in test [2] (setting [7]) it was 80% (active); in test [2] (setting [8]), 96% (active); in test [2] (at 50.0 µM), 97.6% (active). In addition, the growth inhibition is 83% (active) in test [3] (setting [7]); 93% (active) in test [3] (setting [8]); 93.1% (active) in test [3] (at 50.0 µM); 34% in test [4] (setting [7]); 84% (active) in test [4] (setting [8]); 51% in test [4] (at 50.0 µM). Further, the growth inhibition was 22% in test [5] (setting [7]); 90% (active) in test [5] (setting [8]); 80% (active) in test [5] (at 50.0 µM); 48% in test [6] (setting [7]); 90% (active) in test [6] (setting [8]); 88.2% (active) in test [6] (at 50.0 µM).
With `Cc1cc2nc3n(c2cc1C)C(c1c(F)cccc1F)SC3` (stereo not given), the growth inhibition in test [1] (setting [7]) is 25%; in test [1] (setting [8]), 24%; in test [1] (at 50.0 µM), -6.85%; in test [2] (setting [7]), 16%; in test [2] (setting [8]), 12%; in test [2] (at 50.0 µM) it was -14.7%. Moreover, the growth inhibition was 27% in test [3] (setting [7]); 24% in test [3] (setting [8]); 9.1% in test [3] (at 50.0 µM); 12% in test [4] (setting [7]); 23% in test [4] (setting [8]); -6.1% in test [4] (at 50.0 µM). In addition, the growth inhibition is 26% in test [5] (setting [7]); 25% in test [5] (setting [8]); 30.5% in test [5] (at 50.0 µM); 26% in test [6] (setting [7]); 22% in test [6] (setting [8]); -0.35% in test [6] (at 50.0 µM).
For the molecule `COc1cccc(=O)cc1`, the growth inhibition in test [1] (setting [7]) was 5%; in test [1] (setting [8]), 86% (active); in test [1] (at 50.0 µM), 83.3% (active); in test [2] (setting [7]), 12%; in test [2] (setting [8]), 51%; in test [2] (at 50.0 µM), 26.4%. The growth inhibition in test [3] (setting [7]) was 11%; in test [3] (setting [8]) it was 83% (active); in test [3] (at 50.0 µM), 93.5% (active); in test [4] (setting [7]) it was 7%; in test [4] (setting [8]), 32%; in test [4] (at 50.0 µM), 19.4%. For the same molecule, the growth inhibition in test [5] (setting [7]) was 3%; in test [5] (setting [8]) it was 85% (active); in test [5] (at 50.0 µM), 92.9% (active); in test [6] (setting [7]) it was 3%; in test [6] (setting [8]), 94% (active); in test [6] (at 50.0 µM), 76.4% (active).
`NC(=O)c1c(Cl)nc2n1CCS2`: the growth inhibition in test [1] (setting [7]) is 1%; in test [1] (setting [8]), 0%; in test [1] (at 50.0 µM), 13.8%; in test [2] (setting [7]) it was 0%; in test [2] (setting [8]) it was -2%; in test [2] (at 50.0 µM), -17.4%. The growth inhibition in test [3] (setting [7]) is -2%; in test [3] (setting [8]), 1%; in test [3] (at 50.0 µM) it was -1.3%; in test [4] (setting [7]) it was -2%; in test [4] (setting [8]), -7%; in test [4] (at 50.0 µM), 8.4%. The growth inhibition in test [5] (setting [7]) is -3%; in test [5] (setting [8]), -5%; in test [5] (at 50.0 µM), -4.2%; in test [6] (setting [7]) it was 4%; in test [6] (setting [8]), 1%; in test [6] (at 50.0 µM) it was 0.15%.
Turning to `CC(C)(C)C(=O)CC(=O)C(F)(F)C(F)(F)C(F)(F)F.CC(C)(C)C(=O)CC(=O)C(F)(F)C(F)(F)C(F)(F)F.CC(C)(C)C(=O)CC(=O)C(F)(F)C(F)(F)C(F)(F)F.[Er]`, the growth inhibition in test [1] (setting [7]) is 92% (active); in test [1] (setting [8]), 28%; in test [1] (at 50.0 µM), 92.5% (active); in test [2] (setting [7]), 65%; in test [2] (setting [8]), 9%; in test [2] (at 50.0 µM), 91% (active). Moreover, the growth inhibition was 43% in test [3] (setting [7]); 38% in test [3] (setting [8]); 91.2% (active) in test [3] (at 50.0 µM); 40% in test [4] (setting [7]); 38% in test [4] (setting [8]); 88.8% (active) in test [4] (at 50.0 µM). Also, the growth inhibition is 40% in test [5] (setting [7]); 34% in test [5] (setting [8]); 91.2% (active) in test [5] (at 50.0 µM); 90% (active) in test [6] (setting [7]); 26% in test [6] (setting [8]); 65.8% in test [6] (at 50.0 µM).
As for `CCOC(=O)c1[nH]c2c([N+](=O)[O-])cccc2c1[N+](=O)[O-]`, the growth inhibition is -12% in test [1] (setting [7]); 15% in test [1] (setting [8]); 97% (active) in test [1] (at 50.0 µM); -16% in test [2] (setting [7]); 16% in test [2] (setting [8]); 98% (active) in test [2] (at 50.0 µM). In addition, the growth inhibition in test [3] (setting [7]) was -3%; in test [3] (setting [8]), 9%; in test [3] (at 50.0 µM) it was 94.8% (active); in test [4] (setting [7]), 4%; in test [4] (setting [8]) it was 25%; in test [4] (at 50.0 µM), 98.6% (active). Further, the growth inhibition in test [5] (setting [7]) was 0%; in test [5] (setting [8]) it was 7%; in test [5] (at 50.0 µM) it was 98.8% (active); in test [6] (setting [7]), -2%; in test [6] (setting [8]), 37%; in test [6] (at 50.0 µM) it was 99% (active).
On to `C=C1CC(C)(COc2ccc3c(C)c(Cl)c(=O)oc3c2)OC1=O` (stereo not given), for which the growth inhibition in test [1] (setting [7]) is 23%; in test [1] (setting [8]), 95% (active); in test [1] (at 50.0 µM), 80% (active); in test [2] (setting [7]), 2%; in test [2] (setting [8]) it was 97% (active); in test [2] (at 50.0 µM) it was 68.8%. The growth inhibition in test [3] (setting [7]) was -2%; in test [3] (setting [8]), 95% (active); in test [3] (at 50.0 µM), 81% (active); in test [4] (setting [7]), -15%; in test [4] (setting [8]), 92% (active); in test [4] (at 50.0 µM), 76.8% (active). The growth inhibition was 13% in test [5] (setting [7]); 94% (active) in test [5] (setting [8]); 85.8% (active) in test [5] (at 50.0 µM); 8% in test [6] (setting [7]); 97% (active) in test [6] (setting [8]); 58.6% in test [6] (at 50.0 µM).
As for `O=C(CC(=O)Nc1cccc(Cl)c1)NNCC(=O)Nc1nnc(-c2ccccc2)s1`, the growth inhibition was 8% in test [1] (setting [7]); 98% (active) in test [1] (setting [8]); 8.5% in test [1] (at 50.0 µM); 6% in test [2] (setting [7]); 99% (active) in test [2] (setting [8]); 8.05% in test [2] (at 50.0 µM). The growth inhibition is 11% in test [3] (setting [7]); 99% (active) in test [3] (setting [8]); 0.65% in test [3] (at 50.0 µM); 3% in test [4] (setting [7]); 98% (active) in test [4] (setting [8]); 51.1% in test [4] (at 50.0 µM). The growth inhibition was 7% in test [5] (setting [7]); 99% (active) in test [5] (setting [8]); -3.45% in test [5] (at 50.0 µM); 3% in test [6] (setting [7]); 98% (active) in test [6] (setting [8]); 9.9% in test [6] (at 50.0 µM).
